An excerpt weighted towards active compounds, which were near 1.6% of everything screened.
KCNQ2 block: rat KCNQ2 potassium channel inhibitors, primary screen, cell-based, CHO-K1, FluxOR thallium flux, B-score; Potassium voltage-gated channel subfamily KQT member 2 (Rattus norvegicus), O88943; 310,000 tested, 1.1% active; B-score at 10 µM; 20 min; stronger effect = lower value;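 active = fluorescence ratio B-score at most minus 3 library SDs, with starting brightness B-score within 2 library SDs, cut at about -5.5 in these data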
Target sequence (O88943 whole entry, looked up): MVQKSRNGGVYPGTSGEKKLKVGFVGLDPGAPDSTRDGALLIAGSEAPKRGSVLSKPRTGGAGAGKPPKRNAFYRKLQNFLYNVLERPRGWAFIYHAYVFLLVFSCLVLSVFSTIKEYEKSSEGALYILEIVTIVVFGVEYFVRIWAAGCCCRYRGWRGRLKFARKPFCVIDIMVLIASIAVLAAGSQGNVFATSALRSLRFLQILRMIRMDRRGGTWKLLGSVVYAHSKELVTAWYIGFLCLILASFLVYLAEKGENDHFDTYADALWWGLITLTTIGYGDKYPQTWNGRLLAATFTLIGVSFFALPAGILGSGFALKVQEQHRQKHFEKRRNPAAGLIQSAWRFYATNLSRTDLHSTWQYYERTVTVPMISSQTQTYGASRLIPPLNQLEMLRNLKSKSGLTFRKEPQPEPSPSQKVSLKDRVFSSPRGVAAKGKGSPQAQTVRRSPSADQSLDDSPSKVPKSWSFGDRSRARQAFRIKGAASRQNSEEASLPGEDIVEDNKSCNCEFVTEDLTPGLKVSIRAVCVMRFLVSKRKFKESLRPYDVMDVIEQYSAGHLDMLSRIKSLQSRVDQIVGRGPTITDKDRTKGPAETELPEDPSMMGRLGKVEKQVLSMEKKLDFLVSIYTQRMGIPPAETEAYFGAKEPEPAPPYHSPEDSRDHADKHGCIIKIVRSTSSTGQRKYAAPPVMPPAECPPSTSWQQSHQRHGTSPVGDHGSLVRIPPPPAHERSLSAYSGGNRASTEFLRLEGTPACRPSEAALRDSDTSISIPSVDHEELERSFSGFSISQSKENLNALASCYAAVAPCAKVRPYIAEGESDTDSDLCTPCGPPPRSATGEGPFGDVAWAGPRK
KCNQ2 enhance: potentiators of rat KCNQ2 potassium channel | Potassium voltage-gated channel subfamily KQT member 2 (Rattus norvegicus), O88943 | CHO-K1 KCNQ2, FluxOR thallium flux fluorescence; stronger effect = higher value | B-score at 10 µM | 310,000 tested, 0.54% active;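 active = fluorescence ratio B-score at least 3 SD of library B-scores, with initial fluorescence B-score within 3 of them, cut at about 5.3 in these data; same plate scores as AID 2156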;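 note: B-score of peak minus minimum over baseline fluorescence ratio after K+ and Tl+ stimulus; positive B-score means potentiation of KCNQ2 with more thallium influx and brighter signal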
Numbers without * were called inactive; i = inactive; nt = not tested or not shown.

SMILES | KCNQ2 block | KCNQ2 enhance
Cc1cc2oc(=O)cc(CN3CCc4ccccc43)c2cc1Cl | -6.4* | -6.4
Oc1oc(-c2cccc3ccccc23)nc1/C=N/c1nccs1 | i | 9.4*
Cc1[nH]n(-c2ccccc2)c(=O)c1Sc1ccc(Cl)cc1 | i | 1.1
CCn1c(CNC(=O)c2ccc(Cl)cc2)nnc1SCC(=O)NC1=NCCS1 | i | 1.5
O=C(CSc1nnc(-c2cc3ccccc3cc2O)n1Cc1ccco1)c1ccc(F)cc1 | -5.9* | -5.9
CC1c2cc3c(cc2CCN1S(=O)(=O)c1ccccc1)OCCCO3 (centres undefined) | i | nt
CCN1CCCC1CNC(=O)c1ccc2c(c1)NC(=O)/C(=C\c1ccc(C)cc1)S2 (centres undefined) | -7.6* | -7.6
COc1cccc(NC(=S)N2CCC(c3ccc(C)cc3)C2)c1 (centres undefined) | i | nt
O=C(CCCc1ccccc1)Nc1ccnn1C1CCN(Cc2ccccn2)CC1 | i | 6.4*
CC1CC(C)CN(C(=O)C(Cc2ccccc2)n2cccc2)C1 (centres undefined) | -6.5* | -6.5
COc1cc(/C=C2\SC(=Nc3ccccc3)N(Cc3ccco3)C2=O)ccc1OC(C)C(=O)O (centres undefined) | i | nt
Cc1cccc(N2CCN(C(=O)CCCCCn3c(=S)[nH]c4ccc(N5CCOCC5)cc4c3=O)CC2)c1C | i | nt
CC(C)(C)OC(=O)CC1(C#N)c2ccccc2C(Br)=CN1C(=O)c1ccccc1 (centres undefined) | i | nt
CN(C(=O)c1ccc2ccccc2c1)c1ccccn1 | i | nt
COc1ccc(NC(=O)C(=O)N/N=C(\C)CC(=O)Nc2cc(C)ccn2)c(OC)c1 | i | 1
CCOc1ccc(NC(=O)c2ccco2)cc1 | i | 1.8
COc1ccc(/C=N/NC(=O)c2c(-c3ccccc3)noc2C)cc1[N+](=O)[O-] | i | 1.1
Cc1cc(C)n2nc(CC(=O)NNC(=O)c3ccccc3Cl)nc2n1 | i | 0.18
COC(=O)c1ccc(/C=C/c2c(-c3ccsc3)sc3ccccc23)cc1 | i | 1.6
COc1ccc(/C=C2\CCCC3C2=NN(C(=O)CSc2ncn[nH]2)C3c2ccc(OC)cc2)cc1 (centres undefined) | i | nt
C=CCNC(=O)c1onc(CSc2ccc(F)cc2)c1C(=O)NCCOC | i | 0.13
CCc1ccc(-c2cc(C(=O)NCCCn3ccnc3)c3ccccc3n2)s1 | -8.2* | -8.2
CC(C)(C)C1CCC(=O)N(CCOc2ccccc2)CC1 (centres undefined) | i | nt
CCn1c(=O)c(C(=O)Nc2ccccc2C)c(O)c2ccccc21 | i | nt
O=C(NC(NCc1cccnc1)C(Cl)(Cl)Cl)c1cccc2ccccc12 (centres undefined) | -6.3* | -6.3
SMILES | KCNQ2 block | KCNQ2 enhance
CC(C)(C)OC(=O)N1CCC(NC(=O)c2nc[nH]c2C(=O)NCC(=O)OCc2ccccc2)CC1 | i | nt
Clc1ccc(-c2nnc(-c3ccc(Br)cc3)c(N3CCSCC3)n2)cc1 | -7* | -7
CCCc1cc(C(=O)Nc2ccc(CC)cc2)no1 | i | nt
Cc1cccc(OCCSc2nc(N)cc(N)n2)c1 | i | nt
O=C(O)/C(=C\c1ccccc1OC(F)F)Sc1nnc(-c2ccc(F)cc2)o1 | i | nt
Cc1ccc(S(=O)(=O)Oc2ccccc2/C=N/NC(=O)c2c(Cl)cnn2C)cc1 | -6* | -6
Cc1oc(C(C)(C)C)c(CN2CCOCC2)c1C(=O)O | i | 1
O=C1CCN(Cc2ccc(O)cc2)CCN1CCO | i | nt
CCN(CC)C(=O)CSc1nc(-c2ccc(C)cc2)nc2c1COC(C)(C)C2 | -7.4* | -7.4
COc1cccc(Nc2ncnc3sc(C)cc23)c1 | i | 0.84
O=C(Cc1coc2cc3c(cc12)CCC3)NC1CCCCCCC1 | i | 12*
OC(CNC1Cc2ccccc2C1)c1ccccc1 (centres undefined) | i | nt
CC1(C)NC(=O)N(CCCOc2ccc(Br)cc2Cl)C1=O | i | 0.39
COC(=O)c1cn(NC(=O)c2cc([N+](=O)[O-])ccc2F)c(=O)c2ccccc12 | i | nt
Cc1cc(Cl)ccc1NC(=O)CSc1nnc(Cc2cccs2)n1Cc1ccco1 | -6.3* | -6.3
CCOC(=O)c1ccc(NC(=O)COc2ccccc2CNCCc2ccccc2)cc1 | -6.8* | -6.8
CN1CCN(S(=O)(=O)c2ccc(Br)s2)CC1 | i | 0.15
COc1ccc(-c2cc(N)n(S(=O)(=O)c3c(F)c(F)c(F)c(F)c3F)n2)cc1OC | -8.8* | -8.8
CCCCn1c(-c2csc(CC)c2)n[nH]c1=S | i | 1.9
NC(=O)CSCc1cccc(Br)c1 | i | nt
COc1cc(/C=C/C(=O)OCC(=O)N2CCCc3ccccc32)ccc1OC(F)F | i | nt
Cc1ccc(S(=O)(=O)N2CCC(C(=O)Nc3nnc(C)s3)CC2)cc1 | i | nt
CCOC(=O)c1cc(C)n(S(=O)(=O)c2ccc(C)cc2)c1C | -6.6* | -6.6
C1CNCCNCCCNCCNC1 | i | nt
CCN(CC(=O)Nc1cc(S(=O)(=O)N2CCCCC2)ccc1Cl)Cc1ccccc1 | -7.8* | -7.8
SMILES | KCNQ2 block | KCNQ2 enhance
COc1ccc(/C=C2\Sc3ccc(C(=O)N4CCc5ccccc5C4)cc3N(C)C2=O)cc1 | i | nt
CCN(CC)CCNc1ncnc2c1sc1nc(N3CCCC3)c3c(c12)CC(C)(C)OC3 | i | 5.8*
O=C(NCc1ccc(F)cc1)c1c2c(nc3ccccc13)CCN(Cc1ccccc1)C2 | i | nt
COc1ccccc1NC(=O)CNC(c1ccccc1)c1ccccc1 | -6.1* | -6.1
O=C(/C=C/c1cccc(F)c1)NC1CCN(Cc2ccccc2)CC1 | i | 0.69
COc1c(C)cc(C(=O)C2CCCN(C(=O)/C=C/c3ccccn3)C2)cc1C (centres undefined) | i | 0.1
Cc1ccc(N=Cc2cc(Br)cc(Cl)c2O)cc1 | i | 12*
COCCn1cc(C(=O)NCc2ccco2)c2c3ccccc3n(C)c2c1=O | i | 0.07
O=C1NC[C@H](c2ccccc2)N(CCC23CC4CC(CC(C4)C2)C3)C1=O | i | nt
Cc1cc(OC2CCCCC2)nc(-c2ccccc2O)n1 | -5.8* | -5.8
COc1ccc(Nc2ncnc3ccccc23)cc1 | i | 2.4
O=C(COc1ccccc1)Nc1nnc(S(=O)(=O)N2CCCCCC2)s1 | i | 1.5
O=C(COC(=O)Cc1ccc(Cl)cc1)Nc1c(F)cccc1F | i | nt
CN1CCC(=O)N([C@H](CO)c2ccccc2)CC1 | i | 0.42
CCO/C(C)=N/n1c2nc3ccccc3nc2c2c(=O)n(Cc3ccccc3Cl)c(C)nc21 | -8.4* | -8.4
COC(=O)c1ccc2c(=O)n(CCCCCC(=O)N3CCN(c4ccccc4)CC3)c(=O)[nH]c2c1 | i | 0.02
Cc1ccc(NC(=O)N(Cc2ccco2)C(C)c2ccco2)cc1C (centres undefined) | -5.9* | -5.9
CCC(C(=O)NCc1ccco1)N(C(=O)CNS(=O)(=O)c1ccccc1)c1ccc(OC)cc1 (centres undefined) | -5.8* | -5.8
O=C(/C=C/c1ccc(F)cc1)N1CCN(c2ccccn2)CC1 | i | 0.01
CCOc1ccc(S(=O)(=O)N2CCCC(C(=O)NCc3cccnc3)C2)cc1 (centres undefined) | i | nt
C=CCN(c1ccccc1OC)S(=O)(=O)c1cccc(C(=O)OCC(=O)c2c[nH]c3ccccc23)c1 | i | 6.7*
Cc1ccc(S(=O)(=O)NNC(=O)c2ccncc2)cc1[N+](=O)[O-] | i | 0.69

Screening data: PubChem, Johns Hopkins Ion Channel Center
